According to PubChem BioAssay AID2613 (National Center for Advancing Translational Sciences (NCATS), 2010):
Records with an inconclusive call do not appear. Where a call stands in place of a potency, no number is given. Active and inactive are the calls of the source. The call rests on the fitted dose curve; in most records, active means well fitted inhibition curve with a large enough effect; inconclusive means small, poorly fitted or top-dose-only effect; inactive means flat fitted curve, though single readings scatter.

The molecules below were run against Lysosomal acid glucosylceramidase (Homo sapiens) (UniProt P04062) (assay: qHTS Assay for Inhibitors and Activators of N370S glucocerebrosidase as a Potential Chaperone Treatment of Gaucher Disease: Activity in N370S Spleen Homogenate Using a Red Fluorescent Substrate). Conditions: red fluorogenic substrate; series mostly up to 49.6 µM.
Lysosomal acid glucosylceramidase (Homo sapiens), sequence (P04062 whole entry N409S): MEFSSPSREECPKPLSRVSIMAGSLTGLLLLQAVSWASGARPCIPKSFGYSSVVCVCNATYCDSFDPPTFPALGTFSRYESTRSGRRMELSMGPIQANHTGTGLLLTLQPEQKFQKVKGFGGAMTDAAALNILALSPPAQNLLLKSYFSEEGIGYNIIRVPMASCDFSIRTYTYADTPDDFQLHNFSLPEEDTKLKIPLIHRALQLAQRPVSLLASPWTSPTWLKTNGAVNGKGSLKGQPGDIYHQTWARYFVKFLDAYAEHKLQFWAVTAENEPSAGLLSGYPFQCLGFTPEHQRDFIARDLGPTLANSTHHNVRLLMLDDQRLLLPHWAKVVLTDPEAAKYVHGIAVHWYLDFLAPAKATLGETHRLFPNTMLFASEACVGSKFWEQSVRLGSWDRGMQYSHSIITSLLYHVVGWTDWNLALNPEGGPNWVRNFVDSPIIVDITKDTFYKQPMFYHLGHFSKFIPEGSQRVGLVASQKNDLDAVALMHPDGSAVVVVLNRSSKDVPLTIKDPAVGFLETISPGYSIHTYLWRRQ
Excerpt: NIH Chemical Genomics Center [NCGC]
NIH Molecular Libraries Probe Production Centers Network [MLPCN]
Assay Submitter (PI): Wei Zheng
Glucocerebrosidase (GC) catalyzes the hydrolysis of beta-glucocerebroside to glucose and ceramide in lysosomes. Mutations in the glucocerebrosidase gene result in Gaucher disease, an autosomal recessive lysosomal storage disorder. Many of the mutations encountered in patients with Gaucher disease are missense alterations that may cause misfolding, decreased stability and/or mistrafficking of this lysosomal protein. […] These inhibitors include iminosugar analogs and three non-iminosugar inhibitors identified from a previous HTS of 62,000 compounds with the wild type recombinant enzyme. However, the enhancement of enzyme activity by the chaperone action of an enzyme inhibitor must be balanced against the direct inhibition of the enzyme. An enzyme activator could also function as a chaperone by binding to the enzyme and helping to correct its misfolding and mistrafficking. While activators for GC have not yet been identified, they may have better therapeutic potential than inhibitors. Therefore the discovery and development of chemical activators may provide a new strategy for the chaperone therapy.
We have optimized a new assay using N370S mutant GC derived from the spleen of a Gaucher patient. […] In addition, the MLPCN compound library has expanded, which increases the chance of finding new and better probes.
This confirmation assay tests for compound activity in spleen homogenate from a patient homozygous for the N370S mutation using an alternate resorufin-based substrate.
NCGC Assay Protocol Summary:
This is a fluorogenic enzyme assay with resorufin-beta-D-glucopyranoside as the substrate and mutant N370S glucocerebrosidase from human spleen homogenate as the enzyme preparation. Upon the hydrolysis of this fluorogenic substrate, the resulting product, […] which can be detected by a standard fluorescence plate reader. Data were normalized to the controls for basal activity (without enzyme) and 100% activity (with enzyme). The AC50 values were determined from concentration-response data modeled with the standard Hill equation.
Assay buffer: 50 mM citric acid (titrated with potassium phosphate to pH 5.0), 100 mM potassium chloride, 10 mM sodium chloride, 1 mM magnesium chloride, 0.01% Tween-20.
1536-well assay protocol:
(1) Add 2 ul/well of spleen homogenate (27 ug final)
(2) Add 23 nL compounds in DMSO solution. The final titration was 0.5 nM to 58 uM.
(3) Add 2 ul of substrate (1 mM final)
(4) Incubate at 37C for 40 min.
(5) Add 2 ul stop solution (1M NaOH and 1M Glycine mixture, pH 10)
(6) Detect the assay plate in a ViewLux plate reader (PerkinElmer) with Ex=365 nm and Em=440nm.
Keywords: Glucocerebrosidase, beta-glucosidase, Gaucher Disease, pharmacological chaperone, chaperone therapy, high throughput screening, glucocerebrosidase inhibitor, MLSMR, MLSCN, NIH Roadmap, qHTS and NCGC

Row | Structure (SMILES) | Potency
1 | CCCCNC(=O)c1ccc(NS(=O)(=O)c2ccccc2)cc1 | inactive
2 | Cc1cccc(/C=N/NC(=O)NC23CC4CC(CC(C4)C2)C3)n1 | inactive
3 | CSc1ccc(NC(=O)Nc2cc(C)ccn2)cc1 | inactive
4 | CCc1cc(C(=O)N/N=C/c2c(C)[nH]c3ccccc23)cs1 | inactive
5 | CC1CC(C)CN(C(=O)CSc2nc(Cc3cccs3)nc3ccccc23)C1 (centres undefined) | inactive
6 | COc1cc(OC)c2c(N)c(C#N)c(C(F)(F)C(F)(F)F)nc2c1 | inactive
7 | OCCNc1nc(Nc2ccc(Cl)cc2)nc(N2CCCC2)n1 | 35.5 µM (active)
8 | CCC(C)c1ccc(NC(=O)c2cnn3c(C(F)F)cc(C)nc23)cc1 (centres undefined) | inactive
9 | CCOc1ccc(N(CC(=O)NC2CCCCCC2)S(=O)(=O)c2c(C)[nH]c(=O)[nH]c2=O)cc1 | 2.82 µM (active)
10 | Cc1ccc(Cl)cc1NC(=O)c1ccccc1OCC(=O)Nc1ccc(Cl)cc1 | inactive
11 | Cc1cc(N2CCC(C)CC2)nc2ccc(NC(=O)C3CCC(C)CC3)cc12 (centres undefined) | 11.2 µM (active)
12 | CCCNC(=O)COC(=O)c1ccccc1OCC(=O)Nc1ccc(Br)cc1 | inactive
13 | O=C(Nc1ccccc1)c1ccc(NS(=O)(=O)c2ccccc2)cc1 | inactive
14 | O=C(COc1ccccc1[N+](=O)[O-])Nc1ccc(Br)cc1 | inactive
15 | CCN(CC)c1cc(C)c2cc(NC(=O)C3CCC(C)CC3)ccc2n1 (centres undefined) | 28.2 µM (active)
16 | COc1cccc(CN(C)c2nc(-c3cccs3)nc3ccccc23)c1 | 2.51 µM (active)
17 | CCCC1CCC(C(=O)Nc2ccc3nc(N4CCOCC4)cc(C)c3c2)CC1 (centres undefined) | 0.562 µM (active)
18 | CCN(CC)c1ccc(C(=O)Nc2ccc3nc(N4CCOCC4)cc(C)c3c2)cc1 | 15.8 µM (active)
19 | O=C(CSc1nccc(-c2cccs2)n1)Nc1cccc(Cl)c1 | inactive
20 | Nc1nc(-c2ccccc2)c(N=Nc2ccc(Cl)cc2)s1 | inactive
21 | O=C(Nc1cnn(Cc2ccc(F)cc2)c1)c1cnn2c(C(F)F)cc(-c3ccccc3)nc12 | inactive
22 | S=C(NCCCc1cnc[nH]1)NCCCN(Cc1ccc(Cl)c(Cl)c1)c1ccc(Br)cn1 | 2.24 µM (active)
23 | O=C(NCc1ccccc1)c1ccc(NS(=O)(=O)c2ccccc2)cc1 | inactive
24 | O=C(Nc1nccs1)c1ccc(NS(=O)(=O)c2ccc(Cl)cc2)cc1 | inactive
